Screening results: PubChem BioAssay, National Center for Advancing Translational Sciences (NCATS)
Shown is part of a subset that was picked to be rich in hits.
Shiga inhibitor: A qHTS for Small Molecule Inhibitors of Shiga Toxin; Vero cells, Shiga toxin protein synthesis inhibition reporter; inhibition, % at 38.7 µM; actives 9.2% (n = 290,000); in the data active = inhibition mostly above about 28%, no sharp cut-off; inactive = mostly below about 43%
CHX counter: Cycloheximide Counterscreen for Small Molecule Inhibitors of Shiga Toxin | actives 12% (n = 300,000) | max response, % | cell reporter, cycloheximide protein synthesis inhibition counterscreen; in the data active = max response mostly above about 13%, no sharp cut-off; inactive = mostly below about 14%; note: read at 38.3 µM for the half of the compounds with a filed dose
RE007 growth inh: qHTS Assay for Inhibitors of the HIV-1 protein Vpr; Potency, µM (series often up to 92.2 µM), actives largely listed as inhibitors; S. pombe RE007 Vpr strain, BacTiter-Glo ATP luminescence, 24 h; actives 0.21% (n = 360,000); active = well fitted falling curve with a large enough effect; inconclusive = small, poorly fitted or top-dose-only effect; inactive = no such curve, though single readings can be large or run the other way; note: nearly all actives have a fitted effect of over 50% in size
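Fission yeast strain RE007, carrying one chromosomally integrated HIV-1 vpr copy, was seeded at OD 0.01 in PMG+AL medium with 23 nL pinned compound. After 24 h at 30 °C and 99% humidity, viability was read by BacTiter-Glo luminescence.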
FBPA Giardia inh: qHTS Assay for Inhibitors of Fructose-1,6-bisphosphate Aldolase from Giardia Lamblia; purified Giardia FBPA; Potency, µM (doses to about 59.6 µM), most hits filed as inhibitors; actives 0.71% (n = 290,000); AID 2451, 2010; note: nearly all actives have a fitted effect of over 55% in size
Target sequence (A8B2U2 whole entry, looked up): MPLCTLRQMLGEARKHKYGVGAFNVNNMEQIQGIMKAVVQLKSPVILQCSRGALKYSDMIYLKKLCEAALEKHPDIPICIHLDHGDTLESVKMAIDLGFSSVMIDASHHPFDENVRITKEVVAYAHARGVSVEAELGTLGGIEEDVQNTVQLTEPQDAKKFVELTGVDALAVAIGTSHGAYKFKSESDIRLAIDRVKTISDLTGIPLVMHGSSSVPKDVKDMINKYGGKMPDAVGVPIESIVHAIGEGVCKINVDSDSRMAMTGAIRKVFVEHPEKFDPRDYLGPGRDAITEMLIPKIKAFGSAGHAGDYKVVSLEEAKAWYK
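40 nM FBPA preincubated 10 min at RT with compound (up to 57.5 uM final), then substrate plus GAPDH/TPI/NAD/arsenate coupling and diaphorase/resazurin added. Fluorescence read after 20 min at RT, 525/598 nm.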
TbPYK inhibitor: qHTS of Trypanosoma Brucei Inhibitors; pyruvate kinase (Trypanosoma brucei), Q57TT1; TbPYK enzyme, Kinase-Glo Plus ATP luminescence, 45 min; Potency, µM (doses to about 76.8 µM), usual class: inhibitors; actives 0.12% (n = 410,000); AID 624173, 2012; note: nearly all actives have a fitted effect of over 50% in size
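Luminescence from Kinase-Glo Plus, added after a 45-minute room-temperature reaction, served as the end-point read-out. The enzyme and substrate were preincubated with compound before ADP (130 uM final) initiated turnover. Concentration-effect curves came from normalized qHTS data.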
LmPK inhibitor: qHTS Assay for Inhibitors of Leishmania Mexicana Pyruvate Kinase (LmPK). actives 0.37% (n = 290,000). Q27686. purified LmPK, Kinase-Glo ATP luminescence, 1 h. Potency, µM (top dose mostly 57.5 µM), most hits filed as inhibitors
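Screened at intermediate enzyme activity to detect both inhibitors and activators: LmPK at 0.1 nM, with a 0.5 nM enzyme column as activation reference. PEP 0.5 mM, ADP 0.1 mM; ATP detected by luminescence after 1 h.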
Of the large screens only hits and unclear results are named; the others gave an inactive call. Unless noted, calls come from the whole dose curve; as a rule, active = well fitted curve in the direction sought with a large enough effect; inconclusive = small, poorly fitted or top-dose-only effect, or another doubt; inactive = no such curve, though single readings can be large; an effect the other way counts as inactive or inconclusive.

Cc1ccc(NC(=O)NCc2nc3ccccc3n2C)cc1	none
O=C1NN(c2ccccc2)C(=O)C1=Cc1ccccc1O	none (no result: Shiga inhibitor, CHX counter, FBPA Giardia inh, LmPK inhibitor)
CC1(CNC(=O)C(=O)NCC2(C)CO2)CO1 (stereo unspecified)	none (no result: Shiga inhibitor, CHX counter, FBPA Giardia inh, LmPK inhibitor)
CN(C(=O)Nc1ccccc1)C1CCCCC1	none
COc1ccccc1OCCCn1c(=O)sc2ccccc21	CHX counter 28, RE007 growth inh inconclusive
O=C(Nc1ccc(O)cc1)C1CC=CCC1 (stereo unspecified)	FBPA Giardia inh inconclusive
CCCc1ccc(-c2ccc(-c3noc(-c4ccncc4)n3)cc2)nc1	none
O=C1c2ccc(Cl)cc2S(=O)(=O)c2cccc(C(=O)N3CCC(Cc4ccccc4)CC3)c21	none (no result: Shiga inhibitor, CHX counter, FBPA Giardia inh, LmPK inhibitor)
O=[N+]([O-])c1ccccc1-c1ccc(C(=S)N2CCCC2)o1	Shiga inhibitor 97, CHX counter 44, FBPA Giardia inh 16µM, TbPYK inhibitor inconclusive
O=C(O)c1ccc(-c2ccc(-c3ccccc3)cc2)o1	none (no result: RE007 growth inh, TbPYK inhibitor, LmPK inhibitor)
CSc1nc2ccc(NC(=O)CSc3nnc(N)s3)cc2s1	CHX counter 33
CC1=CCC2C(=O)N(c3ccc4ccccc4n3)C(=O)C2C1 (stereo unspecified)	CHX counter 9.4
OC[C@@H]1CN(CCc2ccccc2)C[C@H](n2cnc3c(NCc4ccc(F)cc4)ncnc32)O1	none (no result: Shiga inhibitor, CHX counter, FBPA Giardia inh, LmPK inhibitor)
CCCOC(=O)Nc1nc(-c2ccc(C)cc2)c(C)s1	Shiga inhibitor 65, CHX counter 27, RE007 growth inh inconclusive
Cn1c(CNc2nc3ccccc3n2C)nc2ccccc21	Shiga inhibitor 77, CHX counter 68
COc1cc(Cl)c(C)cc1NC(=O)Cn1cnc2sc(C)c(S(=O)(=O)N3CCCCC3)c2c1=O	none (no result: Shiga inhibitor, CHX counter, RE007 growth inh, FBPA Giardia inh, LmPK inhibitor)
CC(C)(C)c1ccc2c(c1)N(CC(=O)N1CCCC1)C(=O)CO2	none
Cc1ccc(NC(=O)/C=C/c2ccco2)nc1	Shiga inhibitor 77.9, CHX counter 33.6
COc1ccc(-c2nnnn2C(C)C)cc1	none
Brc1ccccc1-c1nnc(CSc2nnnn2-c2ccccc2)o1	Shiga inhibitor 53.8, CHX counter 28.8
COc1ccc(NC(=S)N/N=C/c2ccc(F)cc2)cc1OC	Shiga inhibitor 46.0, CHX counter 29.9
CCOc1ccc(N2C(=O)CC(N3CCc4ccccc43)C2=O)cc1 (stereo unspecified)	none
CSCCC(NC(=O)c1ccco1)C(=O)NCc1ccc2c(c1)OCO2 (stereo unspecified)	none (no result: Shiga inhibitor, CHX counter, FBPA Giardia inh, LmPK inhibitor)
CCCOC(=O)c1ccc(NC(=O)c2c(Cl)ccc(Cl)c2OC)cc1	none
Cc1cccc(NC(=S)N2N=CCC2c2ccccc2)c1 (stereo unspecified)	Shiga inhibitor 119, CHX counter 42
Cc1cc(NC(=O)Nc2cccs2)no1	CHX counter 16
CCC(=O)Nc1ccccc1C(=O)OCC(=O)c1ccccc1	Shiga inhibitor 89, CHX counter 20 (no result: FBPA Giardia inh)
FC(F)(F)c1ccccc1Cc1c(-c2ccco2)nc2ccc(Br)cn12	none (no result: Shiga inhibitor, CHX counter, FBPA Giardia inh, LmPK inhibitor)
Cn1ccnc1SCC(=O)c1ccc(O)cc1	CHX counter 26
COc1ccccc1C(=O)C1CCCN(C(=O)c2ccccc2C(C)=O)C1 (stereo unspecified)	Shiga inhibitor 49, CHX counter 33
O=S(=O)(Nc1cccc2cccnc12)c1ccccc1	FBPA Giardia inh 18µM
C=CCC[C@@H](Cc1ccc(F)cc1)C(=O)OC[C@@H](Cc1ccccc1)NC(=O)[C@@H](CC=C)CC(=O)N[C@@H](CO)Cc1ccccc1	none (no result: Shiga inhibitor, CHX counter, FBPA Giardia inh, LmPK inhibitor)
O=C1CCCCC1C(=O)c1cn(-c2ccc(Cl)c(Cl)c2)nn1 (stereo unspecified)	none
COCCN1Cc2cc3cc(C)ccc3nc2SC1=Nc1ccc(OC)cc1	Shiga inhibitor 64, CHX counter 15
Cc1ccc(CNc2ncc(-c3ccccc3)n2C)o1	CHX counter 25, FBPA Giardia inh inconclusive
O=C(OC(c1ccccc1)c1nccc2ccccc12)c1cccc([N+](=O)[O-])c1 (stereo unspecified)	CHX counter 32
CCOC(=O)/C(N=Nc1ccc2c(c1)OCO2)=C(\C)O	Shiga inhibitor 91.7, CHX counter 50.8
O=C(CC(=O)Nc1cccc(F)c1)Nc1cccc(F)c1	none
Nc1nonc1OCCCCOc1nonc1N	none
C(=C\c1ccccc1)/C=N/N1CCN(c2ccccn2)CC1	Shiga inhibitor 48, CHX counter 39
O=C(NC1=NCCS1)C1Cc2ccccc2CN1C(=O)c1ccccc1 (stereo unspecified)	Shiga inhibitor 84, CHX counter 28, RE007 growth inh inconclusive
CC1CCCN(C(=O)CCNS(=O)(=O)c2ccc3c(c2)c(=O)n(C)c(=O)n3C)C1 (stereo unspecified)	none
CCCc1ccc2oc(C(=O)N3CCN(C4CCS(=O)(=O)C4)CC3)c(C)c2c1 (stereo unspecified)	CHX counter 23 (no result: FBPA Giardia inh)
O=C(CN1C(=O)/C(=C/c2ccc(Cl)cc2)SC1=S)NC1C=CS(=O)(=O)C1 (stereo unspecified)	none
CCOC(=O)c1ccc(NC(=O)CN2C(=O)CSC(C)C2=O)cc1 (stereo unspecified)	CHX counter 12.9
N#C/C(=C\c1ccc(N2CCCCC2)o1)C(N)=O	CHX counter 17
O=C(C=Cc1cccs1)c1ccc(Cl)s1	RE007 growth inh inconclusive (no result: Shiga inhibitor, CHX counter, FBPA Giardia inh, LmPK inhibitor)
COc1ccc(OCCSc2nc(C)nc3ccccc23)cc1	CHX counter 43
Fc1cc(Cl)c(OCc2noc(-c3ccsc3)n2)c(Cl)c1	Shiga inhibitor 35, CHX counter 21
CC(C)/C=C1\CCc2c([nH]c3ccccc23)C1=O	Shiga inhibitor 45, CHX counter 32
CC1=CC(C)(C)Nc2ccc(OC(=O)CN3C(=O)c4ccccc4C3=O)cc21	Shiga inhibitor 55.0, CHX counter 35.4
CC(OC(=O)c1cc(=O)[nH]c2ccccc12)C(=O)N1C(C)CCCC1C (stereo unspecified)	none (no result: Shiga inhibitor, CHX counter, FBPA Giardia inh, LmPK inhibitor)
CCCCN(C)C(=O)CCC(=O)Nc1ccc2nc(N3CCN(C)CC3)cc(C)c2c1	none
COc1ccc(CNC(=O)c2ccc(NC(=O)N3CCSc4ncccc43)cc2)c(OC)c1	none (no result: Shiga inhibitor, CHX counter, RE007 growth inh, FBPA Giardia inh, LmPK inhibitor)
CCCCCOc1ccc(CN2CCOCC2)cc1Cl	Shiga inhibitor 102, CHX counter 41, RE007 growth inh inconclusive
CC(=O)N1CCCC1c1nc2ccccc2n1Cc1c(F)cccc1Cl (stereo unspecified)	none (no result: Shiga inhibitor, CHX counter, RE007 growth inh, FBPA Giardia inh, LmPK inhibitor)
Cc1ccc(C)c(OCc2cc(C(=O)N3CCN(c4ccccc4C)CC3C)no2)c1 (stereo unspecified)	Shiga inhibitor 113, CHX counter 31
C/C(CC(=O)Nc1ccc2c(c1)OCO2)=N\NC(=O)c1ccc(N)cc1	Shiga inhibitor 52.8, CHX counter 22.0
CC1CCN(CCCOc2ccc(Br)cc2Cl)CC1	Shiga inhibitor 29, CHX counter 22, FBPA Giardia inh inconclusive
Cc1ccc(C(C)C)c(OCC(=O)Nc2nc3c(s2)CCCC3)c1	none (no result: Shiga inhibitor, CHX counter, RE007 growth inh, FBPA Giardia inh, LmPK inhibitor)
O=C(CN1CCN(S(=O)(=O)c2ccccc2)CC1)Nc1ccc(Cl)c([N+](=O)[O-])c1	none (no result: Shiga inhibitor, CHX counter, FBPA Giardia inh, LmPK inhibitor)
